Screening data from PubChem.
GLA inh pH 4.5: alpha-galactosidase A (human) inhibition, pH 4.5. AID 1467. P06280. activity change, negative = inhibition, % at 105 µM. purified enzyme, 4-MU-alpha-Gal fluorescence, pH 4.5. 230,000 tested, under 10 active;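 further: 0% = full activity with enzyme and -100% = basal without enzyme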
HPGD block: HPGD (human) dehydrogenase inhibition; AID 894; Potency, µM, inactives show top-dose activity change, negative = inhibition, usual class: inhibitors; P15428; actives 4.3% (n = 150,000); purified HPGD, NADH fluorescence kinetic, PGE2 substrate; active means well fitted inhibition curve with a large enough effect, not every such curve was filed as active; inconclusive means small, poorly fitted or top-dose-only effect, or another doubt; inactive means no such curve, though single readings can be large or run the other way; further: potency means the concentration at half of the fitted maximal effect
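20 nM HPGD preincubated 15 min at room temperature with compound in 50 mM Tris-HCl pH 8, 0.01% Tween 20. Started with 1 mM NAD+ and 30 uM prostaglandin E2; NADH fluorescence (360/450 nm) read 5 times over 30-s intervals, last minus first.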
12-hLO inh: inhibitors of human 12-lipoxygenase (ALOX12); actives 0.12% (n = 150,000); purified 12-hLO, xylenol orange hydroperoxide absorbance; Potency, µM (series often up to 57.1 µM), without a hit: top-dose activity change, negative = inhibition, most hits filed as inhibitors; further: potency means the concentration at half of the fitted maximal effect; nearly all actives have a fitted effect of over 55% in size
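Xylenol orange chromogenic assay: hydroperoxide from 12hLO oxidises Fe(II), giving red-shifted Fe(III)-XO absorbance. Conditions: 150 nM enzyme, 40 uM arachidonic acid, 25 mM Hepes pH 7.0, 0.01% Triton X-100, 30 min, room temperature.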
PNC inhibitor: inhibitors of perinucleolar compartment assembly; PC3M PTB-GFP, PNC prevalence imaging, 16 h; hits give low values; activity change (PNC), negative = inhibition, % at 10 µM; actives 3.1% (n = 140,000);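 active means readout at or below -70, meaning at least 70% loss of cells showing the perinucleolar compartment, a nuclear body marking cancer cells; inconclusive means readout between -30 and a set limit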;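 further: plate controls were DMSO wells for no effect and camptothecin positive control wells for full effect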
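Read-out is percentage of cells bearing a perinucleolar compartment, from automated 20x imaging of fixed, Hoechst-stained PC3M PTB-GFP cells. Cells were seeded 4 h, then exposed 16 h to compound (23 nl of library stock) in duplicate plates.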
ALDH1A1 block: blocks purified human ALDH1A1 activity | Purified ALDH1A1, NADH fluorescence, propionaldehyde substrate | Potency, µM (doses to about 75.3 µM), for the others: at the highest dose activity, negative = inhibition, hits mostly inhibitors | actives 7.3% (n = 220,000) | AID 1030; active means well fitted inhibition curve with a large enough effect, not every such curve was filed as active; inconclusive means small, poorly fitted or top-dose-only effect, or another doubt; inactive means no such curve, though single readings can be large or run the other way;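 further: potency means the concentration at half of the fitted maximal effect; plate controls were no enzyme wells and a reference inhibitor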
Target sequence (P00352 whole entry, looked up): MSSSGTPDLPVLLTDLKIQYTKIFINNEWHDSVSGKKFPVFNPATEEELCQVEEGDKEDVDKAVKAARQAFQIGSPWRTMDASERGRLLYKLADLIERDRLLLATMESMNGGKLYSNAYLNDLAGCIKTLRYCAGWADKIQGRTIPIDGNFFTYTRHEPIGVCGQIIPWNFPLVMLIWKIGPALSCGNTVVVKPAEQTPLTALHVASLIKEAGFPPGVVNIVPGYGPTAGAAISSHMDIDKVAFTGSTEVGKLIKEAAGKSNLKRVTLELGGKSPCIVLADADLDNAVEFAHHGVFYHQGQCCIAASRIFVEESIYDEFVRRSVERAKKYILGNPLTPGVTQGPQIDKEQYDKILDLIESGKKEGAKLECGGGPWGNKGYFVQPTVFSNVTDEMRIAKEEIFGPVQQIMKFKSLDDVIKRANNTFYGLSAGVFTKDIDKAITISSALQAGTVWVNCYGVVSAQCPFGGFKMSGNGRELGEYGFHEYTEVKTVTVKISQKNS
GLA spleen mod: inhibits or activates alpha-galactosidase in human spleen homogenate | P06280 | human spleen homogenate, 4MU-alpha-Gal fluorescence, 40 min | Potency, µM (highest dose often 80 µM), without a hit: at the top dose activity change, negative = inhibition, usual class: inhibitors | actives 0.008% (n = 240,000) | AID 2107;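 further: potency means the concentration at half of the fitted maximal effect; 0% = enzyme with vehicle and -100% = no enzyme basal signal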
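Spleen homogenate 1 ug + cpd (titration) + 4-MU-alpha-D-galactopyranoside 1 mM; 37C 40 min; 50 mM citrate/phosphate pH 5.0, 0.01% Tween-20; stop pH 10; fluorescence 365/440; AC50 via Hill.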
Starred values were filed as active, the others as inactive; [ ] = another dose, or the depositor's remark. Compounds with a hit are over-represented: about 10% of the library has one in this group of screens. Unless noted, the call rests on the fitted dose curve; in most records, active means well fitted curve in the direction sought with a large enough effect; inconclusive means small, poorly fitted or top-dose-only effect, or another doubt; inactive means no such curve, though single readings can be large; an effect the other way counts as inactive or inconclusive. Unless noted, on the % scale 0 is the no-effect control and ±100 the full control effect.

What do the screens show for `Cc1c(Cl)ccc2c(C(=O)NC(C)c3ccncc3)cc(-c3ccncc3)nc12` (configuration not stated)?
GLA inh pH 4.5: -10; ALDH1A1 block: 1.1µM*; GLA spleen mod: -9%

What do the screens show for `O=[N+]([O-])c1ccc(C2NS(=O)(=O)N=C3CCCCCN32)cc1` (configuration not stated)?
GLA inh pH 4.5: 10; ALDH1A1 block: 28µM*; GLA spleen mod: 4%

Results for COCCNC(=O)C(c1ccc(F)cc1)N(CCOC)C(=O)CCC(=O)Nc1nccs1 (configuration not stated) ?
GLA inh pH 4.5: -4; HPGD block: -1%; 12-hLO inh: 4%; PNC inhibitor: -108*; ALDH1A1 block: 7%; GLA spleen mod: 2%

Results for COc1ccc(/C=C2\SC(=O)N=C2N)cc1 ?
GLA inh pH 4.5: 8; HPGD block: -20%; 12-hLO inh: 0%; PNC inhibitor: -104*; ALDH1A1 block: -3%; GLA spleen mod: -4%

Results for CC1CCN(c2nc3c(c(=O)[nH]c(=O)n3C)n2CC(C)CSc2nnnn2-c2ccccc2)CC1 (configuration not stated) ?
GLA inh pH 4.5: 1; HPGD block: -5%; 12-hLO inh: 1%; PNC inhibitor: 7; ALDH1A1 block: 20µM*; GLA spleen mod: 2%

What do the screens show for `CC(C)C(=O)N1CCN(c2ccc(NC(=O)c3cccs3)cc2)CC1`?
GLA inh pH 4.5: 3; HPGD block: -8%; 12-hLO inh: 0%; PNC inhibitor: -100*; ALDH1A1 block: 4%; GLA spleen mod: -4%

What do the screens show for `O=C(/C=C/c1ccccc1)OCc1cnc(Cl)s1`?
GLA inh pH 4.5: -6; ALDH1A1 block: 1%; GLA spleen mod: 0%

What do the screens show for `Cc1ccccc1Nc1oc(-c2ccccc2)nc1-c1cccc2ccccc12`?
GLA inh pH 4.5: -4; HPGD block: -2%; 12-hLO inh: 1%; ALDH1A1 block: 25µM*; GLA spleen mod: -9%

How did Clc1ccc(OCCCc2nc(-c3cccnc3)no2)c(Cl)c1 do in these assays?
GLA inh pH 4.5: 1; 12-hLO inh: -14%; PNC inhibitor: 8; ALDH1A1 block: 4%; GLA spleen mod: -13%

What do the screens show for `CCOC(=O)C1C(c2ccc(O)c(O)c2)NC(=S)NC1(O)C(F)(F)F` (configuration not stated)?
GLA inh pH 4.5: 0; HPGD block: -11%; 12-hLO inh: -6%; PNC inhibitor: 3; ALDH1A1 block: inconclusive; GLA spleen mod: 26%

Results for COc1ccc(CN(C(=O)c2ccc(-c3ccccc3)[nH]2)C(C(=O)NCC2CCCO2)c2ccc(C)o2)cc1 (configuration not stated) ?
GLA inh pH 4.5: -4; HPGD block: inconclusive; 12-hLO inh: -3%; PNC inhibitor: 74; ALDH1A1 block: 10µM*; GLA spleen mod: 4%

What do the screens show for `COc1ccc2c(c1)O[C@H](c1ccc3c(c1)OCO3)[C@@H](OC(=O)NCCOc1ccccc1)C2=O`?
GLA inh pH 4.5: -11; HPGD block: 4%; ALDH1A1 block: inconclusive; GLA spleen mod: 1%

How did CCCCCCCCCCCCCCCC(=O)OC[C@@H](COP(=O)([O-])OCC[N+](C)(C)C)OC(=O)CCCCCCCCCCCCCCC do in these assays?
GLA spleen mod: 3%

What do the screens show for `O=C(CCl)N=c1sccn1Cc1ccccc1Cl`?
GLA inh pH 4.5: -1; GLA spleen mod: 6%

Results for O=C1S/C(=C\c2ccc(O)c([N+](=O)[O-])c2)C(=O)N1c1ccccc1Cl ?
GLA inh pH 4.5: -19; ALDH1A1 block: 0.45µM*; GLA spleen mod: 1%

Results for COC(=O)[C@@]1(Cc2ccccc2)[C@H]2c3cc(C(=O)N4CCCC4)n(CCN4CNCC4=O)c3C[C@H]2CN1C(=O)c1ccccc1 ?
GLA inh pH 4.5: -6; HPGD block: -1%; 12-hLO inh: 2%; ALDH1A1 block: -4%; GLA spleen mod: 6%

Results for O=c1[nH]n(-c2ccc(Cl)cc2)c2ncccc12 ?
GLA inh pH 4.5: -8; HPGD block: 11µM*; 12-hLO inh: -3%; PNC inhibitor: 3; ALDH1A1 block: 2%; GLA spleen mod: -9%
